Experimental data reported in PubChem BioAssay (NCI).
“And” between values parts separate entries of the source, which are not always exact repeats. Equal values may be shown once. Compounds without any hit were thinned out: in the full panel of roughly 83,000, 20% have a hit.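 Cells were grown in 96-well plates and exposed to the test compound at a single concentration for 48 hours; results are reported as percent growth, with values below 10 considered active.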 The source made the active and inactive calls.

What follows are molecules tested on MDA-MB-468 breast (assay: NCI-60 one-dose screen, 48 h (100 = growth as untreated, 0 = no growth, -100 = all killed)). Conditions: 10 µM unless noted.
With `Cc1c(Cn2cc(COc3ccc(Br)cc3)nn2)c(C)c(Cn2cc(COc3ccc(Br)cc3)nn2)c(C)c1Cn1cc(COc2ccc(Br)cc2)nn1` the growth was 109% (inactive).
With `COc1ccc2nc3cc(Cl)ccc3c(Nc3cc(CN4CCCC4)c(O)c(CN4CCCC4)c3)c2n1` the growth was -53.3% (active).
With `CC1=NN2C(=NC3=C(CCC/C3=C\c3ccc(Cl)cc3)C2c2ccc(Cl)cc2)S1` (stereo not given) the growth was 95.6% (inactive).
In the case of `Cc1ncc(C(=O)Nc2ccc(CN3CCN(C)CC3)c(C(F)(F)F)c2)cc1C#Cc1cnc(NC2CC2)c2ncccc12`, the growth is reported as 32% (inactive).
`NC(=S)N/N=C1\c2ccccc2-c2c(F)c(F)c(F)c(F)c21` was tested, and the growth was 25.8% (inactive).
In the case of `CC1OS(=O)OC1C` (stereo not given), the growth is reported as 96.4% (inactive) and 96.2% (inactive).
For `O=Nc1c(O)c(Cl)cc2ccccc12`, the growth was -7.81% (active).
With `COc1cc(C(=O)/C=C/c2c(-c3ccc(F)cc3)nc3sc(C)cn23)cc(OC)c1OC` the growth was 14.1% (inactive).
In the case of `CCSc1nc(-c2cccs2)n2nc(-c3ccco3)cc2n1`, the growth is reported as -37.1% (active).
`O=C(Nc1ccccn1)[C@H](O)[C@@H](O)C(=O)N1CCOCC1` was tested, and the growth was 119% (inactive).
With `COc1cc(-c2nc3c(ncc4ccc(=O)n(-c5ccccc5)c43)s2)cc(OC)c1OC` the growth was 47.3% (inactive).
For `CCCCCN(CCCCC)CC(O)c1cc2c(c3ccccc13)CCCC2` (stereo not given), the growth was 72.1% (inactive) and 81.2% (inactive).
`COc1cccc(NC(=O)c2cccc(C3CCc4c(cc(OC)c(OC)c4OC)O3)c2)c1` (stereo not given) was tested, and the growth was 71.5% (inactive).
For `CC(C)c1ccc(C(=O)Nc2nc3ccc(O)cc3s2)cc1`, the growth was 2.85% (active).
With `CCOCCNC1=C(Cl)C(=O)c2ccccc2C1=O` the growth was 94.7% (inactive).
With `Clc1cccc(Cl)c1Cn1c(-c2cncs2)nc2ccccc21` the growth was 52.6% (inactive).
For `C/C=C(\C)C(C(=O)NC1CCCCC1)N(C(=O)C1CCc2cc(F)ccc2O1)c1ccc([N+](=O)[O-])cc1` (stereo not given), the growth was 85.6% (inactive).
`CC1=Cc2ccccc2OC12C=Cc1ccccc1O2` (stereo not given) was tested, and the growth was 97% (inactive).
In the case of `CC1=NN(c2ccc(S(=O)(=O)O)cc2Cl)C(=O)C1`, the growth is reported as 107% (inactive).
With `O=c1c2cc(F)ccc2sc2c(Nc3cccnc3)nc3ccccc3c12` the growth was 76.4% (inactive).
With `COc1ccc(-c2nc3sc(-c4cc(OC)c(OC)c(OC)c4)nn3c2/C=C2/C(=O)Nc3ccc(F)cc32)cc1` the growth was -65.3% (active).
With `Cc1ccc(S(=O)(=O)n2cc(CNc3ccc(N4CCOCC4=O)cc3)c3ccccc32)cc1` the growth was -9.46% (active).
`Clc1ccc2c(Nc3ccc4oc(NCCN5CCCC5)nc4c3)ccnc2c1` was tested, and the growth was 70.6% (inactive).
In the case of `COc1ccc(-c2cc(-c3ccc(Cl)cc3)c(C#N)c(=O)n2CCCCC(=O)Nc2ccccc2N)cc1`, the growth is reported as 47.9% (inactive).
With `O=C(NCc1ccc(Cn2c(=O)sn(-c3ccc(Cl)cc3)c2=O)cc1)OCc1ccc2c(Cl)cc(Cl)c(O)c2n1` the growth was 45.4% (inactive).
In the case of `CC1=CC(O)C2CC1C2(C)C` (stereo not given), the growth is reported as 105% (inactive) and 100% (inactive).
With `C[C@H](CCC(=O)O)[C@H]1CC[C@H]2[C@@H]3CC[C@@H]4/C(=C\c5ccco5)C(=O)/C(=C\c5ccco5)C[C@]4(C)[C@H]3CC[C@]12C` the growth was 41.1% (inactive).
With `O=C1NC(=Nc2ccc(S(=O)(=O)Nc3nccs3)cc2)S/C1=C\c1coc2ccccc2c1=O` the growth was 99.9% (inactive).
`CCN(CC)c1ccc2c(c1)Oc1nc(N)c(C#N)c(N)c1C2Sc1ccc(SC)cc1` (stereo not given) was tested, and the growth was -37.4% (active).
`CC1(C)CC(OCCCC[P+](c2ccccc2)(c2ccccc2)c2ccccc2)CC(C)(C)N1O` was tested, and the growth was -44.2% (active).
In the case of `C=C(C)[C@@H]1CC[C@]2(C(=O)O)CC[C@]3(C)[C@H](CC[C@@H]4[C@@]5(C)C[C@@H](CC#Cc6ccc(Cl)cc6)C(=O)C(C)(C)[C@@H]5CC[C@]43C)[C@@H]12`, the growth is reported as 16.9% (inactive).
`COC1=CC(c2ccc[nH]2)=N/C1=C\c1[nH]c(C)c(C(=O)OCCn2cc(CCC[C@@H]3Cc4cc(O)ccc4C4CC[C@]5(C)[C@@H](O)CC[C@H]5C43)nn2)c1C` (stereo not given in full) was tested, and the growth was 78% (inactive).
In the case of `O=C1/C(=C/c2ccccc2Br)COc2ccc(O)c(O)c21`, the growth is reported as 19.2% (inactive).
With `N=S(c1ccccc1[N+](=O)[O-])c1ccccc1[N+](=O)[O-]` the growth was 15.1% (inactive).
With `CC1CCCc2sc3nc(NNC(=O)c4cnccn4)n(-c4ccccc4)c(=O)c3c21` (stereo not given) the growth was -31.8% (active) and -42.9% (active).
In the case of `CC(C)(C)OC(=O)NCCc1ccc(N)cc1`, the growth is reported as 94.3% (inactive).
In the case of `Nc1cc(F)ccc1[N+](=O)[O-]`, the growth is reported as 100% (inactive).
For `COc1ccc2c(c1)OC(N)=C(C#N)C2c1ccc(F)cc1` (stereo not given), the growth was 7.54% (active).
With `Cc1cc(=O)oc2cc(Oc3nc(-c4ccccc4)cn4c(-c5ccccc5)cnc34)ccc12` the growth was 44.2% (inactive).
With `COc1ccc2sc3c(NCCCN)nc4ccccc4c3c(=O)c2c1` the growth was 48.6% (inactive).
